Assay results from PubChem BioAssay (Tox21).
Where “and” joins values, the source holds several entries; their conditions need not be identical. Equal values may be shown once. Records with an inconclusive call do not appear. Where a structure was tested more than once in an assay, its records may differ in their call. Calls of active or inactive are those of the source. Unless noted, the call rests on the fitted dose curve; in most records, active means well fitted curve in the direction sought with a large enough effect in the repeat runs; inconclusive means weak or mixed curves; inactive means no such curve, though single readings can be large; an effect the other way counts as inactive or inconclusive.

Key:
[1] = A CellTox Green Cytotoxicity Assay to monitor cytotoxicity in HepG2 cells - 0 hour (AID 1224882); further: nearly all actives have a fitted effect of over 35% in size; further: potency means the concentration at half of the fitted maximal effect
How it was run: (§1)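 Continuous culture of HepG2 cells with a membrane-impermeant DNA dye; rising fluorescence marks dead cells. Compound exposure lasted up to 40 h at 37 C, with reads every 8 h from 0 h.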

[2] = A CellTox Green Cytotoxicity Assay to monitor cytotoxicity in HepG2 cells - 32 hour (AID 1224883); further: nearly all actives have a fitted effect of over 50% in size; further: potency means the concentration at half of the fitted maximal effect
How it was run: as §1

[3] = A CellTox Green Cytotoxicity Assay to monitor cytotoxicity in HEK293 cells - 8 hour (AID 1224884); further: nearly all actives have a fitted effect of over 35% in size; further: potency means the concentration at half of the fitted maximal effect
How it was run: (§2)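 Each value comes from one timepoint of a single continuous run in which HEK293 cells with CellTox Green were exposed to compound for up to 40 h at 37 C, dye fluorescence rising with cell death.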

[4] = qHTS RealTime-Glo MT Cell Viability Assay in HepG2 cells - 16 hour (AID 1224885); further: nearly all actives have a fitted effect of over 50% in size; further: potency means the concentration at half of the fitted maximal effect
How it was run: (§3)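 Viability was tracked continuously by NanoLuc luminescence from prosubstrate reduced by living HepG2 cells, at successive time points over 40 h of compound exposure. Cells with reagent were preincubated 5 h at 37 °C before compound addition.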

[5] = qHTS RealTime-Glo MT Cell Viability Assay in HEK293 cells - 24 hour (AID 1224886); further: nearly all actives have a fitted effect of over 50% in size; further: potency means the concentration at half of the fitted maximal effect; on activity change, negative = cytotoxicity: top concentration of the series differs between compounds
How it was run: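 Viability tracked continuously by luminescence as live cells reduce a prosubstrate for NanoLuc; HEK293 cells preincubated 5 h, compound-treated at 37 C, and read at 0, 8, 16, 24, 32 and 40 h.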

[6] = qHTS RealTime-Glo MT Cell Viability Assay in HEK293 cells - 8 hour (AID 1224887); further: nearly all actives have a fitted effect of over 50% in size; further: potency means the concentration at half of the fitted maximal effect; on activity change, negative = cytotoxicity: top concentration of the series differs between compounds
How it was run: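 qHTS format; HEK293 cells with NanoLuc/prosubstrate reagent, 37 C/5% CO2 for 5 h pre-dosing; compounds 23 nL in DMSO; luminescence at each time point reflects viable cells.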

[7] = A CellTox Green Cytotoxicity Assay to monitor cytotoxicity in HEK293 cells - 16 hour (AID 1224888); further: nearly all actives have a fitted effect of over 35% in size; further: potency means the concentration at half of the fitted maximal effect
How it was run: as §2

[8] = qHTS RealTime-Glo MT Cell Viability Assay in HepG2 cells - 0 hour (AID 1224889); further: nearly all actives have a fitted effect of over 50% in size; further: potency means the concentration at half of the fitted maximal effect
How it was run: as §3

[9] = A CellTox Green Cytotoxicity Assay to monitor cytotoxicity in HepG2 cells - 8 hour (AID 1224890); further: nearly all actives have a fitted effect of over 45% in size; further: potency means the concentration at half of the fitted maximal effect
How it was run: as §1

[10] = qHTS assay to identify small molecule antagonists of the estrogen receptor alpha (ER-alpha) signaling pathway using the BG1 cell line in the presence of 0.1 nM 17-beta-estradiol - cell viability counter screen (AID 1259241); further: nearly all actives have a fitted effect of over 40% in size
How it was run: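 Cytotoxicity counter-screen: live-cell protease activity measured by fluorescence (30 min reagent step) in the same wells. Cells were VM7Luc4E2 with endogenous ER-alpha and ERE-driven luciferase, treated 22 hr at 37C alongside 0.1 nM 17beta-estradiol final.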

[11] = qHTS assay to identify small molecule phospholipidosis (PLD) inducers (AID 1259344; active means well fitted curve in the direction sought with a large enough effect; an effect the other way counts as inactive or inconclusive)
How it was run: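 Fluorescent phospholipid staining (LipidTOX Red) measured by automated microscopy in fixed HepG2 cells after 24 h treatment; nuclei counterstained with Hoechst 33342; amiodarone as reference inducer.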

[12] = qHTS assay to identify small molecule HDAC inhibitors (AID 1259364); further: top concentration of the series differs between compounds; nearly all actives have a fitted effect of over 45% in size
How it was run: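 Endogenous HDAC class I/II activity was measured in wild-type HCT-116 cells by HDAC-Glo luminescence after 2 h compound treatment.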

[13] = qHTS assay to identify small molecule agonists of the sonic hedgehog signaling (Shh) pathway - cell viability counter screen (AID 1259366); further: nearly all actives have a fitted effect of over 50% in size; further: potency means the concentration at half of the fitted maximal effect
How it was run: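 Cytotoxicity counter screen: CellTiter-Fluor reagent added after 23 h compound exposure, then 1 h at 37C and fluorescence read. Cells were 3T3 Gli1-Luc, seeded 2,000 per well and dosed 4 h post-plating.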

[14] = qHTS assay to identify small molecule antagonists of the sonic hedgehog signaling (Shh) pathway - cell viability counter screen (AID 1259367); further: nearly all actives have a fitted effect of over 55% in size; further: potency means the concentration at half of the fitted maximal effect
How it was run: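 Using CellTiter-Fluor, viability of Gli1-Luc reporter 3T3 cells is read by fluorescence in the wells used for the Shh luciferase assay. Treatment lasts 23 hr with conditioned medium, then reagent 1 hr at 37C.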

[15] = qHTS assay to identify small molecule agonists of the sonic hedgehog signaling (Shh) pathway (AID 1259368; calls by dose curve;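 further: NIH/3T3-derived 3T3Gli1-Luc cells carrying a stable Gli1-driven firefly luciferase reporter; series mostly up to about 92 µM; nearly all actives have a fitted effect of over 15% in size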)
How it was run: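 Luminescent signal was taken as a measure of Gli1-controlled luciferase expression in stably transfected NIH/3T3-derived cells that had been treated for 24 hr with compounds delivered in DMSO.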

[16] = qHTS assay to identify small molecule antagonists of the androgen receptor (AR) signaling pathway using the MDA cell line in the presence of 0.5 nM R1881 - cell viability counter screen (AID 1259242); further: nearly all actives have a fitted effect of over 45% in size; further: potency means the concentration at half of the fitted maximal effect
How it was run: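 Fluorescence from CellTiter-Fluor, which reports protease activity of live cells, was read 30 min after reagent addition to MDA-kb2 cells that had been incubated 16 hr with compound and 0.5 nM R1881.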

[17] = molecular target: Androgen receptor (Homo sapiens) (UniProt P10275); assay: qHTS assay to identify small molecule antagonists of the androgen receptor (AR) signaling pathway using the MDA cell line in the presence of 0.5 nM R1881 (AID 1259243); further: nearly all actives have a fitted effect of over 50% in size
How it was run: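 Inhibition of R1881 (0.5 nM final) induced reporter signal was measured in human MDA-kb2 cells; note the MMTV promoter also responds to GR. Exposure lasted 16 hr at 37C.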

[18] = molecular target: Estrogen receptor (Homo sapiens) (UniProt P03372); assay: qHTS assay to identify small molecule antagonists of the estrogen receptor alpha (ER-alpha) signaling pathway using the BG1 cell line in the presence of 0.1 nM 17-beta-estradiol (AID 1259244); further: nearly all actives have a fitted effect of over 50% in size; further: potency means the concentration at half of the fitted maximal effect
How it was run: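 Quantitative high-throughput screen in VM7Luc4E2 cells: compound plus 0.1 nM E2 (final), 22 h, 37C, 5% CO2; ONE-Glo added, 30 min room temperature, luminescence measured.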

[19] = qHTS assay to identify small molecule HDAC inhibitors - cell viability counter screen (AID 1259365)
How it was run: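 CellTiter-Glo luminescence (30 min, room temperature) reported viability after a 2 h compound exposure at 37 C. Cells: wild-type HCT-116, 1,500 per well, seeded the night before.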

[20] = qHTS assay to identify small molecule antagonists of the sonic hedgehog signaling (Shh) pathway (AID 1259369; calls by dose curve; further: nearly all actives have a fitted effect of over 45% in size; further: potency means the concentration at half of the fitted maximal effect)
How it was run: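 Screening used 3T3Gli1-Luc cells at 2,000 per well, compounds delivered in DMSO, and conditioned medium as agonist stimulus; plates incubated 24hr at 37 C and 5% CO2 before a 30min luciferase step.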
On the % scale 0 is the no-effect control and ±100 the full control effect.

Sequence of Estrogen receptor (Homo sapiens) (P03372 whole entry, looked up): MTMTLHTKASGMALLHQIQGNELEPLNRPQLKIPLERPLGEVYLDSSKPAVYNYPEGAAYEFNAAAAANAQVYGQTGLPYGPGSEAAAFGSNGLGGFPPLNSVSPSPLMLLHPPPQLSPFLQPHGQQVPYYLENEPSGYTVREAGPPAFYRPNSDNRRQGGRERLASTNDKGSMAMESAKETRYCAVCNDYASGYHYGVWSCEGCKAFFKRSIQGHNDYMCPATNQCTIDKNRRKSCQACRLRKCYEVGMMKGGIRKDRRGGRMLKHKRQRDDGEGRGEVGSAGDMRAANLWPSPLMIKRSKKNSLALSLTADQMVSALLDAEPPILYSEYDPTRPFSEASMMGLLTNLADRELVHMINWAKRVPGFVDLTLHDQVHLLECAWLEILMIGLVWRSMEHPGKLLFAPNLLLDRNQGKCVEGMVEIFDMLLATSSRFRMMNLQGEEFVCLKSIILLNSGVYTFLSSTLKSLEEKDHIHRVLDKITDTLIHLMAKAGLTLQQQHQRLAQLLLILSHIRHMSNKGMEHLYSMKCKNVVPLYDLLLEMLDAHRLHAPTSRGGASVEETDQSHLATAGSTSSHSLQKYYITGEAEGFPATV
Sequence of Androgen receptor (Homo sapiens) (P10275 whole entry, looked up): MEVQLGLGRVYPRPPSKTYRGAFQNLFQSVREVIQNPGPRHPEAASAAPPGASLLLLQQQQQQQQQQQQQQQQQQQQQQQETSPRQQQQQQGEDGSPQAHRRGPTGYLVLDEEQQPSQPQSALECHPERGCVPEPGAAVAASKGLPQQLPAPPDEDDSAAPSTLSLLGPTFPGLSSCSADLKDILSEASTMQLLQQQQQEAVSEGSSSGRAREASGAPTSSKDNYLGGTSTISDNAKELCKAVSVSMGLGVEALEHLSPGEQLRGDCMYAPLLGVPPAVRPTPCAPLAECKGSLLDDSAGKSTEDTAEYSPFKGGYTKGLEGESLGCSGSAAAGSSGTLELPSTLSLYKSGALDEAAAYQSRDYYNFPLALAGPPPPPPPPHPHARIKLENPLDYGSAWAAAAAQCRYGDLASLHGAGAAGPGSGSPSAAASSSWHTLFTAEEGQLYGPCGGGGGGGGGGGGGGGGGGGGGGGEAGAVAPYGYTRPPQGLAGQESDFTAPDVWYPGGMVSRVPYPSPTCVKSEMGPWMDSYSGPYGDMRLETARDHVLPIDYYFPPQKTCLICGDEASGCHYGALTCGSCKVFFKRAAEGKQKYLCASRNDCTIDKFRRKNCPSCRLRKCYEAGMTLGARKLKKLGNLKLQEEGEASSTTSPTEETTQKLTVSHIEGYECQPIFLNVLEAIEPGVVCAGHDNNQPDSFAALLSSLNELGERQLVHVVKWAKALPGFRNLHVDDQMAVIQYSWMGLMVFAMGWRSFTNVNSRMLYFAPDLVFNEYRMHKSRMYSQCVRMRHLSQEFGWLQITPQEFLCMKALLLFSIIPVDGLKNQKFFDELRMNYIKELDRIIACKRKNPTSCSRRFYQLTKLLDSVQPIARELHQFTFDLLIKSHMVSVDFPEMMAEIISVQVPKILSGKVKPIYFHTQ

CC(NN)c1ccccc1 (stereo unspecified)
inactive: cytotoxicity [1] -2.26% [at 15.8 µM] | cytotoxicity increase [2] -12.7% [at 15.8 µM] | cytotoxicity increase [3] -1.23% [at 15.8 µM] | activity change, negative = cytotoxic [4] 0.634% [at 15.8 µM] | activity change, negative = cytotoxicity [5] -0.0571% [at 15.8 µM] | activity change, negative = cytotoxicity [6] -8.04% [at 15.8 µM] | activity change [7] -3.48% [at 15.8 µM, stronger effect = higher value] | activity change, negative = cytotoxicity [8] -3.22% [at 15.8 µM] | cytotoxicity increase [9] -3.04% [at 15.8 µM] | activity change, negative = cytotoxicity [10] 6.27% [at 19 µM] | Potency [11] | activity change, negative = inhibition [12] 0.741% [at 19 µM] | viability change, negative = cytotoxic [13] 2.68% [at 19 µM] | Potency [14] | activity change [15] 1.23% [at 18.9 µM, stronger effect = higher value]

CN(C)CCCOC1(Cc2ccccc2)CCCCCC1
inactive: Potency [1] | Potency [2] | Potency [3] | Potency [4] | Potency [5] | Potency [6] | Potency [7] | Potency [8] | Potency [9] | Potency [10] | Potency [16] | Potency [17] | Potency [18] | Potency [12] | Potency [19] | Potency [13] | Potency [14]

COC(=O)C1=C(C)NC(C)=C(C(=O)OCC(C)C)C1c1ccccc1[N+](=O)[O-] (stereo unspecified)
48.6 µM (active) and inactive: Potency [18]
inactive: Potency [1] | Potency [2] | Potency [3] | Potency [7] | Potency [9] | Potency [10] | Potency [16] | Potency [11] | Potency [12] | Potency [15]
active: Potency [4] 43.6 µM | Potency [5] 24.5 µM | Potency [6] 21.9 µM | Potency [8] 21.9 µM | Potency [13] 30.6 µM | Potency [14] 61.1 µM

Cc1cc(N)c(S(=O)(=O)O)cc1Cl
inactive: Potency [1] | Potency [2] | Potency [3] | Potency [4] | Potency [5] | Potency [6] | Potency [7] | Potency [8] | Potency [9] | Potency [10] | Potency [16] | Potency [12] | Potency [19] | Potency [13] | Potency [14] | Potency [15] | Potency [20]

CC(C)(C)C(=O)OCOC(=O)[C@@H]1N2C(=O)[C@@H](NC(=O)[C@H](N)c3ccccc3)[C@H]2SC1(C)C
inactive: Potency [1] | Potency [2] | Potency [3] | Potency [4] | Potency [5] | Potency [6] | Potency [7] | Potency [8] | Potency [9] | Potency [10] | Potency [16] | Potency [18] | Potency [11] | Potency [12] | Potency [19] | Potency [14] | Potency [15] | Potency [20]

CC(=O)SC[C@@H](Cc1ccccc1)C(=O)NCC(=O)OCc1ccccc1
inactive: Potency [1] | Potency [2] | Potency [3] | Potency [4] | Potency [5] | Potency [6] | Potency [7] | Potency [8] | Potency [9] | Potency [10] | Potency [16] | Potency [18] | Potency [11] | Potency [12] | Potency [19] | Potency [13] | Potency [14] | Potency [15] | Potency [20]

CSc1ccc(C(=O)c2[nH]c(=O)[nH]c2C)cc1
inactive: Potency [1] | Potency [2] | Potency [3] | Potency [4] | Potency [5] | Potency [6] | Potency [7] | Potency [8] | Potency [9] | Potency [10] | Potency [16] | Potency [18] | Potency [11] | Potency [12] | Potency [19] | Potency [13] | Potency [14] | Potency [15] | Potency [20]

O=C(O)c1c(Cl)cccc1Cl
inactive: Potency [1] | Potency [2] | Potency [3] | Potency [4] | Potency [5] | Potency [6] | Potency [7] | Potency [8] | Potency [9] | Potency [10] | Potency [16] | Potency [12] | Potency [19] | Potency [13] | Potency [14] | Potency [15] | Potency [20]

CCN(CC)CCNC(=O)c1c(C)[nH]c(/C=C2\C(=O)Nc3ccc(F)cc32)c1C
active: Potency [1] 21.3 µM | Potency [2] 10.7 µM | Potency [3] 23.9 µM | Potency [4] 21.3 µM | Potency [5] 9.52 µM | Potency [6] 21.3 µM | Potency [7] 23.9 µM | Potency [9] 19 µM | Potency [16] 29.8 µM | Potency [13] 5.96 µM | Potency [14] 13.3 µM | Potency [20] 3.35 µM
inactive: Potency [8] | Potency [12] | Potency [19] | Potency [15]

Cc1ccc(O)c(C(C)(C)C)c1
inactive: Potency [1] | Potency [3] | Potency [4] | Potency [5] | Potency [6] | Potency [7] | Potency [8] | Potency [10] | Potency [16] | Potency [12] | Potency [13] | Potency [14] | Potency [15]
active: Potency [2] 43.6 µM and 34.7 µM | Potency [9] 48.9 µM and 38.9 µM

Cc1cccc(N(C)C(=S)Oc2ccc3c(c2)C2CCC3C2)c1 (stereo unspecified)
inactive: Potency [1] | Potency [2] | Potency [3] | Potency [4] | Potency [5] | Potency [6] | Potency [7] | Potency [8] | Potency [9] | Potency [10] | Potency [16] | Potency [18] | Potency [12] | Potency [19] | Potency [14] | Potency [15]

Nc1ccc2c3c(cccc13)-c1ccccc1-2
active: Potency [1] 24.8 µM | Potency [2] 44.1 µM | Potency [3] 44.1 µM | Potency [5] 24.8 µM | Potency [6] 19.7 µM | Potency [7] 44.1 µM | Potency [9] 39.3 µM
inactive: Potency [4] | Potency [8] | Potency [17] | Potency [18] | Potency [12] | Potency [19] | Potency [15] | Potency [20]
